FLuc counter – firefly luciferase modulation, counter-screen for miR-21 project; purified FLuc, Km substrates, luminescence inhibition; Potency, µM (top dose mostly 57.5 µM), for the others: at the highest dose activity change, negative = inhibition, usual class: inhibitors; 6.9% of 360,000 active; P08659;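 note: plate controls were vehicle for no effect and reference inhibitor for full effect; nearly all actives have a fitted effect of over 55% in size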
Target sequence (P08659 whole entry, looked up): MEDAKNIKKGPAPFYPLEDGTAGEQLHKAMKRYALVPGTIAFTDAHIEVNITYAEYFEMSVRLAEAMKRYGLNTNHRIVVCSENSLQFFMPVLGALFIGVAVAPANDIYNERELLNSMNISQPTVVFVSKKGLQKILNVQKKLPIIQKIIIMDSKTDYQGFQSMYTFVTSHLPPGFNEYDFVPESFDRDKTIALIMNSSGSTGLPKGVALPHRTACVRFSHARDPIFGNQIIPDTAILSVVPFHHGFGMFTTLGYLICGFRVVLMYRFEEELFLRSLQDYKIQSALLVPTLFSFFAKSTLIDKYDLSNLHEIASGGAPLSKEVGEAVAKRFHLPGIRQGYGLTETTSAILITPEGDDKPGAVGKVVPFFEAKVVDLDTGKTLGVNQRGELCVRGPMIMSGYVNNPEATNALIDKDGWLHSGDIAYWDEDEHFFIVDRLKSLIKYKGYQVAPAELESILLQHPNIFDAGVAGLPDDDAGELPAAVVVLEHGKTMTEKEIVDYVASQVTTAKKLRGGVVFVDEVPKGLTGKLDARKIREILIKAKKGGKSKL
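Purified P. pyralis luciferase (10nM final) with 10uM D-luciferin and 10uM ATP (Km levels) in 50mM Tris acetate pH 7.5, 10mM Mg acetate, 0.01% Tween-20, 0.05% BSA; qHTS 6-point titration, ~60 µM downward; luminescence read.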
SMN2 splice up – increases expression of the SMN2 splice variant; HEK293 SMN2-luciferase splicing reporter, luminescence, 30-36 h; Potency, µM (top dose mostly 46.1 µM), for inactives: top-dose activity change, positive = activation, most hits filed as activators; 2.8% of 210,000 active; AID 1458; note: % of control where 0% means no effect; nearly all actives have a fitted effect of over 55% in size
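HEK293 cells carry an SMN2 […]–luciferase reporter in which exon 7 inclusion puts luciferase in frame. Cells were plated 10-12 h before compound addition, then incubated 30-36 h at 37C. ONE-Glo luminescence was read; sodium butyrate at 4.5 mM final served as control.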
NPC1 promoter act – NPC1 promoter activation; Potency, µM (highest dose often 9.22 µM), without a hit: top-dose activation, actives largely listed as activators; Huh7 NPC1 promoter luciferase reporter, 24 h; 2.4% of 320,000 active; note: % of control where 0% means no effect; nearly all actives have a fitted effect of over 60% in size
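NPC1 promoter–luciferase Huh7 cells; 24 h compound; luminescence.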
Rab9 promoter act – Rab9 promoter activation | Huh7 Rab9 promoter-luciferase reporter, luminescence, 24 h | Potency, µM (top dose mostly 9.22 µM), for inactives: at the top dose activation, negative = inhibition, usual class: activators | 2.8% of 320,000 active | AID 485297; note: % of control where 0% means no effect; nearly all actives have a fitted effect of over 60% in size
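Promoter activation is measured as luciferase luminescence in Huh7 cells stably transfected with a Rab9 promoter–luciferase construct, following 24 h compound exposure at 37 °C and 10 min reagent incubation at ambient temperature.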
ELG1 genotox – inducers of genotoxicity in HEK293T ELG1-luciferase cells | 1.3% of 330,000 active | HEK293T ELG1-luciferase reporter, luminescence, 16 h | Potency, µM (top dose mostly 46 µM), for inactives: top-dose activity change, positive = activation, most hits filed as activators; note: % of control where 0% means no effect; nearly all actives have a fitted effect of over 60% in size
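DMSO vehicle served as control against compound-treated ELG1-luciferase HEK293T cells; exposure lasted 16 hr at 37 °C and 5% CO2, followed by ONE-Glo luminescence detection after 30 min.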
ELG1 repair inh – ELG1-dependent DNA repair inhibition; HEK293T ELG1-luciferase reporter, luminescence, 16 h; DNA damage induced by 5-fluorouridine; Potency, µM (series often up to 46.1 µM), inactives show at the highest dose activity change, negative = inhibition, usual class: inhibitors; 2.3% of 330,000 active; note: % is set by controls: 0 for no effect and ±100 for the full control effect; nearly all actives have a fitted effect of over 55% in size
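Reporter activity after DNA damage by 5-fluorouridine is monitored. Compound-treated cells incubate 16 hr at 37 °C, then ONE-Glo is added for 30 min before luminescence reading.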
Numbers without * were called inactive; [ ] = remark or other dose. Only some compounds are listed: those with a hit (about 9.2% of all), similar ones and a draw of the others. Calls come from the whole dose curve; as a rule, active = well fitted curve in the direction sought with a large enough effect; inconclusive = small, poorly fitted or top-dose-only effect, or another doubt; inactive = no such curve, though single readings can be large; an effect the other way counts as inactive or inconclusive. Potency is the fitted concentration of half-maximal effect.

Screening CCOc1ccc(C(=O)c2cn(CC(=O)Nc3ccc(F)cc3)c3cc4c(cc3c2=O)OCCO4)cc1 returned FLuc counter -7.8% and SMN2 splice up 1.2%.
Screening FC(F)(F)c1cccc(-c2nc(-c3ccncc3)no2)c1 returned FLuc counter 15.1µM*, NPC1 promoter act inconclusive, Rab9 promoter act inconclusive, ELG1 genotox 18.3% and ELG1 repair inh inconclusive.
Screening CC1CN(C(=O)CCC(=O)N2CCCCC2)c2ccccc2O1 (stereo not given) returned FLuc counter 1.4%, NPC1 promoter act -6.1%, Rab9 promoter act 1.8%, ELG1 genotox -3.4% and ELG1 repair inh -1.1%.
Screening COc1ccc(-c2nc3sc(CCNC(=O)C(=O)Nc4ccc(C)c(C)c4)c(C)n3n2)cc1 returned FLuc counter -5.1%.
O=C(CC1OCC2CCCN2C1=O)Nc1ccc([N+](=O)[O-])cc1 (stereo not given) was read as FLuc counter -0.8%, NPC1 promoter act 0.2%, Rab9 promoter act 13.6%, ELG1 genotox 2.6% and ELG1 repair inh 10.7%.
Screening COc1cc(OC)cc(-c2nc(-c3cccc(C)c3)no2)c1 returned FLuc counter inconclusive and SMN2 splice up -0.5%.
`Cc1ccc(NS(=O)(=O)c2cccc(C(=O)Nc3cc(C)on3)c2)cc1` gave FLuc counter -1.2%, SMN2 splice up -34.0%, NPC1 promoter act -2.2%, Rab9 promoter act -4.6%, ELG1 genotox -3.5% and ELG1 repair inh 20.6µM*.
Screening COc1ccccc1Nc1ncnc2c1c(C)c(C)n2CCO returned FLuc counter inconclusive, NPC1 promoter act 27.0%, Rab9 promoter act 19.9%, ELG1 genotox inconclusive and ELG1 repair inh inconclusive.
For O=C(/C=C/c1ccc(Cl)cc1)Nc1ccc(CN2CCOCC2)cc1 the results were FLuc counter inconclusive, SMN2 splice up -74.5%, NPC1 promoter act -9.7%, Rab9 promoter act -18.0%, ELG1 genotox 1.6% and ELG1 repair inh inconclusive.
Cc1cc(C)c(NC(=O)c2cc(S(=O)(=O)N3CCCC3)cn2C)c(C)c1 was read as FLuc counter 2.7%.
`COc1cccc(C(=O)Nc2ccc(NC(=O)Cc3ccccc3)cc2)c1` gave FLuc counter -0.3%, NPC1 promoter act 2.0%, Rab9 promoter act 5.2%, ELG1 genotox 13.4% and ELG1 repair inh 1.8%.
Screening CCCCNc1c2c3c(cccc3n(C)c1=O)C(=O)c1ccccc1-2 returned FLuc counter 3.3%, SMN2 splice up -50.5%, NPC1 promoter act -7.8%, Rab9 promoter act -7.1%, ELG1 genotox -6.5% and ELG1 repair inh 16.4µM*.
`Cc1cccc(Cc2cnc(NC(=O)c3ccc(C)o3)s2)c1` gave FLuc counter 9.53µM*, SMN2 splice up -2.1%, NPC1 promoter act inconclusive, Rab9 promoter act inconclusive, ELG1 genotox 5.8µM* and ELG1 repair inh inconclusive.
`COc1ccc(NC(=O)CSc2cn(CCNC(=O)c3ccc(OC)cc3)c3ccccc23)cc1` gave FLuc counter inconclusive and SMN2 splice up -28.3%.
CCOC(=O)C(C)N1C(=O)S/C(=C/c2cc(C)n(-c3ccccn3)c2C)C1=O (stereo not given) was read as FLuc counter 8.49µM*, SMN2 splice up 29.3%, NPC1 promoter act 2.51µM*, Rab9 promoter act 2.24µM*, ELG1 genotox inconclusive and ELG1 repair inh inconclusive.
Screening O=C(N/N=C/c1cc(Br)c(O)c(Br)c1)c1cc2c(ccc3ccccc32)o1 returned FLuc counter 3.01µM*, NPC1 promoter act 1.2%, Rab9 promoter act 0.2%, ELG1 genotox -0.5% and ELG1 repair inh -4.9%.
For COc1ccccc1C(=O)N/N=C/c1ccc2c(c1)OCO2 the results were FLuc counter 10.7µM*, NPC1 promoter act 2.82µM*, Rab9 promoter act inconclusive, ELG1 genotox inconclusive and ELG1 repair inh inconclusive.
For O=C(CCC1CCCC1)Nc1ccc(OCC(=O)N2CCOCC2)cc1 the results were FLuc counter 4.78µM*, SMN2 splice up -1.2%, NPC1 promoter act 9.9%, Rab9 promoter act 9.6%, ELG1 genotox 8.4% and ELG1 repair inh inconclusive.
For CSc1ccc(NC(=O)Nc2cccn(Cc3ccccc3)c2=O)cc1 the results were FLuc counter 10.7µM*, NPC1 promoter act -4.9%, Rab9 promoter act -4.3%, ELG1 genotox 13.9% and ELG1 repair inh 12.5%.
Screening O=C(NC1CCCC1)C1CCN(C(=O)c2cc(Cl)ccc2Cl)CC1 returned FLuc counter 0.5%, NPC1 promoter act 0.7%, Rab9 promoter act 6.9%, ELG1 genotox -1.5% and ELG1 repair inh -1.1%.
`CCOC(=O)Nc1sc2c(c1C#N)CCC(C)C2` (stereo not given) gave FLuc counter 10.7µM*, SMN2 splice up 20.0%, NPC1 promoter act 2.82µM*, Rab9 promoter act 3.16µM*, ELG1 genotox inconclusive and ELG1 repair inh inconclusive.
For Cc1cccc(-c2nc(-c3ccncc3)no2)c1 the results were FLuc counter 3.01µM*, NPC1 promoter act 1.58µM*, Rab9 promoter act 1.41µM*, ELG1 genotox 9.2µM* and ELG1 repair inh inconclusive.
CCc1ccc(NC(=O)CN2C(=O)C(c3ccc(Cl)cc3)=NC23CCCCC3)cc1 was read as FLuc counter -11.7% and SMN2 splice up -28.6%.
For CCc1ccccc1NC(=O)c1nnn(Cc2ccc(Cl)cc2)c1N the results were FLuc counter 4.1% and SMN2 splice up -16.2%.
For CCOc1ccc(NS(=O)(=O)c2cccc(C(=O)NCC3(N(C)C)CCCCC3)c2)cc1 the results were FLuc counter 2.1%, NPC1 promoter act 2.8%, Rab9 promoter act 0.2%, ELG1 genotox 1.9% and ELG1 repair inh 14.1%.
Screening O=c1cc(-c2ccccc2)nc2nc(CCc3ccccc3)[nH]n12 returned FLuc counter inconclusive, SMN2 splice up 12.4%, NPC1 promoter act 0.3%, Rab9 promoter act 1.7%, ELG1 genotox -1.4% and ELG1 repair inh 1.2%.
O=C(Nc1ccncc1)c1cccc(F)c1 was read as FLuc counter 2.2%, SMN2 splice up 3.6%, NPC1 promoter act 0.4%, Rab9 promoter act -1.4%, ELG1 genotox -8.7% and ELG1 repair inh -4.3%.
Screening Cc1ccccc1N1CCN(S(=O)(=O)c2nnc(NC(=O)c3ccccc3)s2)CC1 returned FLuc counter -8.1%.
CCOC(=O)CC(=O)CSc1nc2ccc(C)cc2cc1C#N was read as FLuc counter -20.9%[2.3 µM], SMN2 splice up 25.1µM*, NPC1 promoter act 1.9%, Rab9 promoter act 0.8%, ELG1 genotox 16.4µM* and ELG1 repair inh inconclusive.
